Laboratory results reported in PubChem BioAssay.
Records with an inconclusive call do not appear. Activity calls are given as the source filed them.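 Rule for the calls, unless noted: active = RAM network inhibition above 8.4% in each of two replicates, 3 SD over the compound average; inconclusive = above 8.4% inhibition in only one replicate; inactive = 8.4% inhibition or less in each replicate.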

Tests used:
[1] = Her2 expression decrease, cell viability multiplex – SKBR3 breast tumor cells, AlphaScreen, ATP viability, primary screen (AID 461;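 active = Her2 level under about 52% in both replicate screens, with viability over 70% of control, limit read from the data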;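 for Her2 level: lower value means less Her2 protein in the cells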;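 for viability: percent of carrier control wells set as 100% viability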); conditions: SKBR3 Her2 protein level, 18-24 h, measured here: SKBR3 viability, ATP luminescence, at 10 µM
[2] = molecular target: Receptor tyrosine-protein kinase erbB-2 (Homo sapiens) (UniProt P04626); experiment: as above; conditions: 18-24 h, at 10 µM, stronger effect = lower value
[3] = reduced viability of SK-BR-3 breast cancer cells – cell-based, 24 h, human, pilot screen (AID 572;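 active = viability at or below 10% of carrier control in both of two separate runs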;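 note: compound exposure lasted between 18 and 24 h rather than exactly 24 h; 100% = carrier-treated control wells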); conditions: SK-BR-3 viability, CellTiter-Glo luminescence, at 10 µM, stronger effect = lower value
[4] = HUVEC growth inhibition – cell-based, human, primary screen (AID 575;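 active = viability at or below 30% in both replicate assays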;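 note: 100% = median of untreated cell wells with 0.1% DMSO on each plate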); conditions: HUVEC proliferation, CellTiter-Glo luminescence, 72 h; at 10 µM; stronger effect = lower value
[5] = H69AR cell proliferation blockers – human, duplicate replicates, primary screen (AID 580;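 active = viability at or under a set limit in both replicates, limit being median viability minus 3 SD, cut at about 48% in these data, passing the limit was not always enough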;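 note: 100% = mean luminescence of untreated wells and 0% = no signal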); conditions: H69AR lung tumor cells viability, ATP luminescence, 72 h; at 10 µM; stronger effect = lower value
[6] = MRP1 drug-resistance reversers in H69AR cells – cell-based, doxorubicin co-treatment, pilot screen (AID 601;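 active = viability loss from added drug above about 55%, and viability with drug at most 40%, in both replicates, limit read from the data, passing the limit was not always enough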); conditions: CellTiter-Glo, 72 h, at 10 µM; for differential viability (reversal): stronger effect = higher value
[7] = yeast transport mutant growth inhibition pilot in 384-well plates, post-Golgi transport modulator project (AID 636; in the data active = inhibition above about 31%); conditions: absorbance 615 nm, about 18 h, stronger effect = higher value
[8] = growth suppression of yeast trafficking mutant, preliminary HTS, modulators of trafficking downstream of Golgi apparatus project, 1536-format plate, OD 615 nm (AID 637; in the data active = inhibition above about 30%); conditions: yeast transport mutant growth, absorbance 615 nm, 18 h; stronger effect = higher value
[9] = S. cerevisiae growth inhibition in permissive medium (OD615), pilot counter-assay for S. cerevisiae lifespan shortening project, permissive growth control (AID 705;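 active = growth inhibition above 25% in both replicates, a cutoff set 3 SD above the mean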); conditions: OD615, 24 h, at 10 µM, stronger effect = higher value
[10] = S. cerevisiae growth inhibition in restrictive medium, OD615, pilot screen, restrictive growth control, yeast lifespan reduction project (AID 706;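 active = growth inhibition above a set limit, 3 SD over mean compound inhibition, in both replicates, cut at about 43% in these data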;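 note: modified DeaD lifespan yeast strain shifted to restrictive glucose medium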); conditions: OD615, 48 h, at 10 µM, stronger effect = higher value
[11] = doxorubicin toxicity protection in MRP-1 cells – H69AR cells, CellTiter-Glo, duplicate, MRP-1 activator project, pilot screen (AID 807;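 active = viability increase at or above a cutoff of the median across tested compounds plus 3 SD, cut at about 8.5% in these data, passing the limit was not always enough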;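 note: compound pretreatment 18-22 h then 72 h combined with doxorubicin; 0% = doxorubicin alone and 100% = vehicle without doxorubicin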); conditions: H69AR viability with doxorubicin, CellTiter-Glo luminescence; at 10 µM; stronger effect = higher value
[12] = viability of HCT116 without oncogenic beta-catenin – human colon tumor cells, pilot screen (AID 823;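 active = cell viability at or below a set limit in both duplicate runs, the limit being the all-compound median minus 4 SD, cut at about 23% in these data, passing the limit was not always enough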;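 note: 0% = wells killed by 20 µM Hyamine and 100% = untreated DMSO cell wells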); conditions: HCT116 beta-catenin knockout viability, CellTiter-Glo, 60 h; at 10 µM; stronger effect = lower value
[13] = viability of PTEN-null HCT116 cells – cell-based, HCT116 clonal line, CellTiter-Glo, pilot screen (AID 824;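 active = viability at or below 27.92% in each of two runs, the all-compound median minus 4 SD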;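 note: 0% = 20 µM Hyamine control and 100% = vehicle cell control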); conditions: HCT116 PTEN-deleted viability, 60 h, at 10 µM, stronger effect = lower value
[14] = RAM pathway blockade in budding yeast – dse1pr::URA3 reporter, 5-FOA selection, pilot screen (AID 869;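 active = inhibition over a set limit, the all-compound mean plus 3 SD, in both replicate runs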;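 note: 0% = DMSO wells with no growth and 100% = 10 µM 1-NA-PP1 with full growth; RAM network block rescues cells from 5-FOA so hits raise OD615 growth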); conditions: S. cerevisiae dse1pr::URA3 5-FOA growth, OD615, 2 d; at 10 µM; stronger effect = higher value; strain carries analog-sensitive mutant Cbk1 kinase
[15] = RAM signaling pathway blockade in yeast – S. cerevisiae, Pdr1DBD-CYC8 efflux-inhibited sensitized strain, primary screen (AID 1298);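 note: 0% = DMSO untreated cells without growth and 100% = 10 µM 1-NA-PP1 full growth; higher means more yeast growth rescued from 5-FOA killing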; conditions: S. cerevisiae cbk1-as DSE1-URA3 strain, 5-FOA growth OD615, 2 d; at 50 µM; stronger effect = higher value
[16] = H69AR cells + 2 uM doxorubicin, measured here: viability with 2 uM doxorubicin, stronger effect = lower value
[17] = H69AR cells, compound alone cytotoxicity

Receptor tyrosine-protein kinase erbB-2 (Homo sapiens), sequence (P04626 whole entry, looked up): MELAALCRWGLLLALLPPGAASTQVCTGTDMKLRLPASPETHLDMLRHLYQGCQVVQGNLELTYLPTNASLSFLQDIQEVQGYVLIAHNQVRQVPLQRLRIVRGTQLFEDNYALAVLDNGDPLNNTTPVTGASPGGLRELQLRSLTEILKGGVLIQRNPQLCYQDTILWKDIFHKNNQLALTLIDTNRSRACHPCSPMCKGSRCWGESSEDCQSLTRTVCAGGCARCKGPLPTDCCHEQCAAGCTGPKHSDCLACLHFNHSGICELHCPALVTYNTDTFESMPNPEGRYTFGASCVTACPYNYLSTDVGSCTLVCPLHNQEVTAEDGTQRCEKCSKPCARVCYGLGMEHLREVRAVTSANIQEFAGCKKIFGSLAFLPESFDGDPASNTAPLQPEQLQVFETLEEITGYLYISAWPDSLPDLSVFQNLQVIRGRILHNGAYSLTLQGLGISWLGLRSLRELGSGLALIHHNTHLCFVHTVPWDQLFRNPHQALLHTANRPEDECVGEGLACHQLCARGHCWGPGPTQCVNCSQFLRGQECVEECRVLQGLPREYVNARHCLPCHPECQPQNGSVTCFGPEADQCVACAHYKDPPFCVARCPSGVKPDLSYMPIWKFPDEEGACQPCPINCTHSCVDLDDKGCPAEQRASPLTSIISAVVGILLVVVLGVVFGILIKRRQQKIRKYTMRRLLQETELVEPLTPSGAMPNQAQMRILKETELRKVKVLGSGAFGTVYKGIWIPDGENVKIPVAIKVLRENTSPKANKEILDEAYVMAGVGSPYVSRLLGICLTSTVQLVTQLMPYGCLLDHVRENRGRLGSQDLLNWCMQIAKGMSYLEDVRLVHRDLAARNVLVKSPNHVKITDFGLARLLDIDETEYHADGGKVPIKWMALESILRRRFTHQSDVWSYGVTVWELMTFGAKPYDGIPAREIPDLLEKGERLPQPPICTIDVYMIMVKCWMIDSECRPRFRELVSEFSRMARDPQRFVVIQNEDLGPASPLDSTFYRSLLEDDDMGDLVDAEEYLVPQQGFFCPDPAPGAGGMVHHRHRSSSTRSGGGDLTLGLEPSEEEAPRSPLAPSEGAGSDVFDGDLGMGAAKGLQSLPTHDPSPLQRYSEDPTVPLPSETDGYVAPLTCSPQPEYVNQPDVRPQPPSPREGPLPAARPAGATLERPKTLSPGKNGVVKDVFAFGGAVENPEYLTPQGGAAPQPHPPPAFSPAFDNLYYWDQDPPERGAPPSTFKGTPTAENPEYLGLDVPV

Row | Compound | viability [1] [%] | Her2 level [2] | viability [3] | viability [4] | viability [5] | differential viability (reversal) ([6]; H69AR cells + 2 uM doxorubicin) | viability [6, 16] [%] | viability [6, 17] [%] | inhibition [7] | inhibition [8] | growth inhibition [9] | growth inhibition [10] | viability increase [11] | viability [12] | viability [13] | inhibition [14] | RAM network inhibition [15]
1 | O=C(COC(=O)C1CC2C=CC1C2)Nc1ccc2c(c1)OC(F)(F)O2 (centres undefined) | 119 | 89.5% (inactive) | 119% (inactive) | 84.2% (inactive) | 94.3% (inactive) | -1.17% (inactive) | 95.5 | 94.3 | -1.95% (inactive) | -0.49% (inactive) | -9.33% (inactive) | 3.8% (inactive) | 3.74% (inactive) | 89.2% (inactive) | 96.2% (inactive) | 1.08% (inactive) | -2.17% (inactive)
2 | CCOc1ccc(N(C(C)C(=O)NC2CCCCCC2)S(C)(=O)=O)cc1 (centres undefined) | 90.5 | 98.5% (inactive) | 90.5% (inactive) | 101% (inactive) | 94.1% (inactive) | 1.44% (inactive) | 92.7 | 94.1 | -2.69% (inactive) | -3.83% (inactive) | -1.18% (inactive) | -21% (inactive) | -2.2% (inactive) | 100% (inactive) | 90.6% (inactive) | 2.62% (inactive) | 6.94% (inactive)
3 | Cc1cccc(-n2ncc3c(NCCCO)ncnc32)c1 | 95.5 | 118% (inactive) | 95.5% (inactive) | 86.4% (inactive) | 88.3% (inactive) | 7.59% (inactive) | 80.7 | 88.3 | 2.4% (inactive) | -2.5% (inactive) | -12.1% (inactive) | -8.93% (inactive) | 0.27% (inactive) | 112% (inactive) | 104% (inactive) | 0.64% (inactive) | -0.67% (inactive)
4 | CC(C)c1nccn1S(=O)(=O)c1cc(Cl)ccc1Cl | 104 | 112% (inactive) | 104% (inactive) | 92.2% (inactive) | 90.3% (inactive) | 3.94% (inactive) | 86.3 | 90.3 | -4.03% (inactive) | -3.83% (inactive) | -4.57% (inactive) | -1% (inactive) | 0% (inactive) | 103% (inactive) | 97.2% (inactive) | 1.64% (inactive) | 4.6% (inactive)
5 | c1nc(NCC2(N3CCOCC3)CCCCC2)c2ccsc2n1 | 82.5 | 93% (inactive) | 82.5% (inactive) | 97.7% (inactive) | 98.6% (inactive) | -0.545% (inactive) | 99.2 | 98.6 | -5.27% (inactive) | -2.54% (inactive) | -25.4% (inactive) | 3.08% (inactive) | -3.33% (inactive) | 78.8% (inactive) | – | 1.14% (inactive) | 8.05% (inactive)
